Where “and” joins values, the source holds several entries; their conditions need not be identical. Identical values can stand only once.
How the values were obtained:
[1] = target: Calcium/calmodulin-dependent protein kinase type II subunit alpha (Homo sapiens) (UniProt Q9UQM7); details: at 1 µM;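 further: reported value is a mean percent inhibition of CAMK2A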
[2] = target: Calcium/calmodulin-dependent protein kinase type II subunit delta (Homo sapiens) (UniProt Q13557); details: at 0.1 µM
[3] = target: Calcium/calmodulin-dependent protein kinase type II subunit delta (Homo sapiens) (UniProt Q13557); details: at 1 µM
[4] = target: T1, Calcium/calmodulin-dependent protein kinase type IV (Homo sapiens) (UniProt Q16566); details: at 0.1 µM
T1 sequence (whole entry): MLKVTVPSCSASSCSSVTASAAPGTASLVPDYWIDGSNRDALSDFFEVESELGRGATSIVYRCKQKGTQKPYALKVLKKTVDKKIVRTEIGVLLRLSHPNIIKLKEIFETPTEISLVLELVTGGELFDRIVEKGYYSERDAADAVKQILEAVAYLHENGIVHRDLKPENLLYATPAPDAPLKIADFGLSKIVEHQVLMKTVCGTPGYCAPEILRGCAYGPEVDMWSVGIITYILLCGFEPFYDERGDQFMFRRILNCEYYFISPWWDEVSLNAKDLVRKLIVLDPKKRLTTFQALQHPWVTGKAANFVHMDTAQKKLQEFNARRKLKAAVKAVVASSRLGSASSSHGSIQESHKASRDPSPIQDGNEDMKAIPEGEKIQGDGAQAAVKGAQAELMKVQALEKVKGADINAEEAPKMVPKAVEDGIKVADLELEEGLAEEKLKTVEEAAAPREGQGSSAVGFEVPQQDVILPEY

[5] = target: T1, Calcium/calmodulin-dependent protein kinase type IV (Homo sapiens); details: at 1 µM
[6] = target: T2, Serine/threonine-protein kinase Chk1 (Homo sapiens) (UniProt O14757); details: at 0.1 µM
T2 sequence (whole entry): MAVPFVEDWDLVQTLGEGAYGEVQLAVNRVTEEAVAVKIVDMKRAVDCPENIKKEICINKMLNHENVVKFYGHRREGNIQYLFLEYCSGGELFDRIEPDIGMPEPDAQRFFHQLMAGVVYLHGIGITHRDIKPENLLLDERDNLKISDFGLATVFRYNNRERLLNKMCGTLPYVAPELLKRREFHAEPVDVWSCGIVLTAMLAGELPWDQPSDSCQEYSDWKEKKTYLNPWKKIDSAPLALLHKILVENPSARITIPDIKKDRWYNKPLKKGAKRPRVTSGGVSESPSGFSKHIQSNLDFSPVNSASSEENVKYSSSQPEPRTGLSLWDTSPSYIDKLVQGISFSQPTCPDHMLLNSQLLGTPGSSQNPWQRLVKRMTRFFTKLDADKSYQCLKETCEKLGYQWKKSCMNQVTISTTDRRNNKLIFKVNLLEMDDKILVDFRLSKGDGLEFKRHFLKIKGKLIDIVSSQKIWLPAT

[7] = target: T2, Serine/threonine-protein kinase Chk1 (Homo sapiens); details: at 1 µM
[8] = target: Serine/threonine-protein kinase Chk2 (Homo sapiens) (UniProt O96017); details: at 0.1 µM
[9] = target: Serine/threonine-protein kinase Chk2 (Homo sapiens) (UniProt O96017); details: at 1 µM
[10] = target: Death-associated protein kinase 1 (Homo sapiens) (UniProt P53355); details: at 0.1 µM
[11] = target: Death-associated protein kinase 1 (Homo sapiens) (UniProt P53355); details: at 1 µM
[12] = target: T3, Serine/threonine-protein kinase DCLK2 (Homo sapiens) (UniProt Q8N568); details: at 0.1 µM
T3 sequence (whole entry): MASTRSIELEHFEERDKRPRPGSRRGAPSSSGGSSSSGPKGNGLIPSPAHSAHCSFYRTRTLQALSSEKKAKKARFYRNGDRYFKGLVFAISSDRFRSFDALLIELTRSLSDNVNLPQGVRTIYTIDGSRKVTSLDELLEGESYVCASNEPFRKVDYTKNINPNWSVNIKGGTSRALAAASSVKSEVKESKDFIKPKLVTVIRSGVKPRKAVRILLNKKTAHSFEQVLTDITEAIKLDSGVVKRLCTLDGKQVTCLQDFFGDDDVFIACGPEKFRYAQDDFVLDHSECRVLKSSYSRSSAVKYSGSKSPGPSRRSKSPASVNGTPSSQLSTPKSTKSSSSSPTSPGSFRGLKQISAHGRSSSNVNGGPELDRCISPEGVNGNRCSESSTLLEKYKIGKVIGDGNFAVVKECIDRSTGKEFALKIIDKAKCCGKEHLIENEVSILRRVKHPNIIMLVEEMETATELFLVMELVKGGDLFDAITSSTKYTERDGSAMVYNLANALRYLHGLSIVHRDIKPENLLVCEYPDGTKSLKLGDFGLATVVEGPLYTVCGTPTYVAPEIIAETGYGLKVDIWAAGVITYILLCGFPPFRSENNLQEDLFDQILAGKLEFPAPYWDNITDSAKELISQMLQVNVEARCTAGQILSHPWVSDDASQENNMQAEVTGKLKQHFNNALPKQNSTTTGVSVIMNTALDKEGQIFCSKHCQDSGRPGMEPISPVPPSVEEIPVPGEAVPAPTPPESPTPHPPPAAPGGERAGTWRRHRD

[13] = target: T3, Serine/threonine-protein kinase DCLK2 (Homo sapiens); details: at 1 µM
[14] = target: MAP kinase-activated protein kinase 2 (Homo sapiens) (UniProt P49137); details: at 0.1 µM
[15] = target: MAP kinase-activated protein kinase 2 (Homo sapiens) (UniProt P49137); details: at 1 µM
[16] = target: MAP kinase-activated protein kinase 3 (Homo sapiens) (UniProt Q16644); details: at 0.1 µM
[17] = target: MAP kinase-activated protein kinase 3 (Homo sapiens) (UniProt Q16644); details: at 1 µM
[18] = target: Serine/threonine-protein kinase MARK1 (Homo sapiens) (UniProt Q9P0L2); details: at 0.1 µM
[19] = target: Serine/threonine-protein kinase MARK1 (Homo sapiens) (UniProt Q9P0L2); details: at 1 µM
[20] = target: MAP/microtubule affinity-regulating kinase 3 (Homo sapiens) (UniProt P27448); details: at 0.1 µM;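 further: mean percent inhibition of MARK3 kinase activity, measured within the GSK PKIS screening panel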
Sequence of MAP/microtubule affinity-regulating kinase 3 (Homo sapiens) (P27448 whole entry, looked up): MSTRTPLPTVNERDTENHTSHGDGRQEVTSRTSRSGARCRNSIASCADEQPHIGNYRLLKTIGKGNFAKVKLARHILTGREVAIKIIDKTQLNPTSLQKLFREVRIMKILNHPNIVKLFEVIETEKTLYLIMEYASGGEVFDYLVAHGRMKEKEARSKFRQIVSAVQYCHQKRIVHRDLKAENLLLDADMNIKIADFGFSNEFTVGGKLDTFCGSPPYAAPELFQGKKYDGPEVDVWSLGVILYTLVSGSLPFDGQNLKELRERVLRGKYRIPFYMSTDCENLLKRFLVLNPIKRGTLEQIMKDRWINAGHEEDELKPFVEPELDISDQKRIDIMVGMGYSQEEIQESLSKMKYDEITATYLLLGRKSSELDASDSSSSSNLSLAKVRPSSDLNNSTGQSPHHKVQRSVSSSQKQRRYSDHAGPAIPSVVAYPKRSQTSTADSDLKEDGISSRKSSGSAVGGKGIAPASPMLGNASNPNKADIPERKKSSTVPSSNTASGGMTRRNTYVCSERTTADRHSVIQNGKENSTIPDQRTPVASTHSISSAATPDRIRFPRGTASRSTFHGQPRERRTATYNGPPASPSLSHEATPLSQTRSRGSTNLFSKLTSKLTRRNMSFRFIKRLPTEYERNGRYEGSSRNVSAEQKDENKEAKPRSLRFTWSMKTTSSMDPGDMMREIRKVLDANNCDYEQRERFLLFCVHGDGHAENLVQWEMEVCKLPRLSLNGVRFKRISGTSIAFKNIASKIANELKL

Sequence of Serine/threonine-protein kinase Chk2 (Homo sapiens) (O96017 whole entry): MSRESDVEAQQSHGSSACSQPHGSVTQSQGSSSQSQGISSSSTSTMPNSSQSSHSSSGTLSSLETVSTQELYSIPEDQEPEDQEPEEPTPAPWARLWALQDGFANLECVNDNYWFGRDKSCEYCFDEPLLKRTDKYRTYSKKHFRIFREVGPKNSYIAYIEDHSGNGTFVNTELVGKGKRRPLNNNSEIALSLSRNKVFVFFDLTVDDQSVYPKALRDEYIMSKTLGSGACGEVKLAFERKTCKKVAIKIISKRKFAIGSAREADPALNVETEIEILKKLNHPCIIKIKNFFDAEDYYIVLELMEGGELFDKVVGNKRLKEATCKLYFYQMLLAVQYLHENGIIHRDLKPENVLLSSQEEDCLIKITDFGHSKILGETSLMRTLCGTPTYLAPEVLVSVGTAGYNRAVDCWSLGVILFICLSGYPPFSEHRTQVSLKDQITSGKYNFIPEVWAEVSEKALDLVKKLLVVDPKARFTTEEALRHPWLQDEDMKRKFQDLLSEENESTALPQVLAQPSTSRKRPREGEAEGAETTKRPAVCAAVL
Sequence of Calcium/calmodulin-dependent protein kinase type II subunit delta (Homo sapiens) (Q13557 whole entry): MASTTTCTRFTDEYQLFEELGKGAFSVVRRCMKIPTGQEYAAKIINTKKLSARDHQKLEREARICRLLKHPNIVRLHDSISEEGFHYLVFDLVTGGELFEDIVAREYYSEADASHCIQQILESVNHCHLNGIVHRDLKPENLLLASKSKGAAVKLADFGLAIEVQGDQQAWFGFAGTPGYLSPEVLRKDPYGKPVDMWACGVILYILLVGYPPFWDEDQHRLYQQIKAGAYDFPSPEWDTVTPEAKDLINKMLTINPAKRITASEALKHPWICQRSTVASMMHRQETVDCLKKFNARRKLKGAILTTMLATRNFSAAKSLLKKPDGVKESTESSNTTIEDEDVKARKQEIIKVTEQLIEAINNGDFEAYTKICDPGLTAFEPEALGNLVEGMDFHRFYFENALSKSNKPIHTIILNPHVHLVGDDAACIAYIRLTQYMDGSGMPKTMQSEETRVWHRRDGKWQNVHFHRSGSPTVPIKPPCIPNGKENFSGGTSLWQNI
Sequence of MAP kinase-activated protein kinase 3 (Homo sapiens) (Q16644 whole entry, looked up): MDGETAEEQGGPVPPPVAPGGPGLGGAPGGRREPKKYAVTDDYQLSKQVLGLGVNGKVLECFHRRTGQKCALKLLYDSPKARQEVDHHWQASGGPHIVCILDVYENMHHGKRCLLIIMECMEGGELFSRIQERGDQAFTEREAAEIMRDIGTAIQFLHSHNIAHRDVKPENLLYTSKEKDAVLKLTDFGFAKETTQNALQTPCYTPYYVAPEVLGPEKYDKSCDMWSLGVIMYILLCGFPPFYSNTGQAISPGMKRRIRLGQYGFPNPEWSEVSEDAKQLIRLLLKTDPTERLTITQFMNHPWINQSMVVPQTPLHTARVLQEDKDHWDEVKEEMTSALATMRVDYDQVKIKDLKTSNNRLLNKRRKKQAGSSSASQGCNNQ
Sequence of MAP kinase-activated protein kinase 2 (Homo sapiens) (P49137 whole entry, looked up): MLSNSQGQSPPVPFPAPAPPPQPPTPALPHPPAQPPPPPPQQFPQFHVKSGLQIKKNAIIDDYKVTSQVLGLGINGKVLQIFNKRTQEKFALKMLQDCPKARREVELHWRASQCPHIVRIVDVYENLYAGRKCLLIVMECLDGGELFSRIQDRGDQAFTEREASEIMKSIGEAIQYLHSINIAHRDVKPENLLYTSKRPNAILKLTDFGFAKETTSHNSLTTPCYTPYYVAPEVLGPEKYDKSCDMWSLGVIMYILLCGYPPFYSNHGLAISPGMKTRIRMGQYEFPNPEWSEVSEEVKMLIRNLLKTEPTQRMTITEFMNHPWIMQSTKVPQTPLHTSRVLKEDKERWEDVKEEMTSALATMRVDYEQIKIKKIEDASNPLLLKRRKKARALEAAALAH
Sequence of Death-associated protein kinase 1 (Homo sapiens) (P53355 whole entry, looked up): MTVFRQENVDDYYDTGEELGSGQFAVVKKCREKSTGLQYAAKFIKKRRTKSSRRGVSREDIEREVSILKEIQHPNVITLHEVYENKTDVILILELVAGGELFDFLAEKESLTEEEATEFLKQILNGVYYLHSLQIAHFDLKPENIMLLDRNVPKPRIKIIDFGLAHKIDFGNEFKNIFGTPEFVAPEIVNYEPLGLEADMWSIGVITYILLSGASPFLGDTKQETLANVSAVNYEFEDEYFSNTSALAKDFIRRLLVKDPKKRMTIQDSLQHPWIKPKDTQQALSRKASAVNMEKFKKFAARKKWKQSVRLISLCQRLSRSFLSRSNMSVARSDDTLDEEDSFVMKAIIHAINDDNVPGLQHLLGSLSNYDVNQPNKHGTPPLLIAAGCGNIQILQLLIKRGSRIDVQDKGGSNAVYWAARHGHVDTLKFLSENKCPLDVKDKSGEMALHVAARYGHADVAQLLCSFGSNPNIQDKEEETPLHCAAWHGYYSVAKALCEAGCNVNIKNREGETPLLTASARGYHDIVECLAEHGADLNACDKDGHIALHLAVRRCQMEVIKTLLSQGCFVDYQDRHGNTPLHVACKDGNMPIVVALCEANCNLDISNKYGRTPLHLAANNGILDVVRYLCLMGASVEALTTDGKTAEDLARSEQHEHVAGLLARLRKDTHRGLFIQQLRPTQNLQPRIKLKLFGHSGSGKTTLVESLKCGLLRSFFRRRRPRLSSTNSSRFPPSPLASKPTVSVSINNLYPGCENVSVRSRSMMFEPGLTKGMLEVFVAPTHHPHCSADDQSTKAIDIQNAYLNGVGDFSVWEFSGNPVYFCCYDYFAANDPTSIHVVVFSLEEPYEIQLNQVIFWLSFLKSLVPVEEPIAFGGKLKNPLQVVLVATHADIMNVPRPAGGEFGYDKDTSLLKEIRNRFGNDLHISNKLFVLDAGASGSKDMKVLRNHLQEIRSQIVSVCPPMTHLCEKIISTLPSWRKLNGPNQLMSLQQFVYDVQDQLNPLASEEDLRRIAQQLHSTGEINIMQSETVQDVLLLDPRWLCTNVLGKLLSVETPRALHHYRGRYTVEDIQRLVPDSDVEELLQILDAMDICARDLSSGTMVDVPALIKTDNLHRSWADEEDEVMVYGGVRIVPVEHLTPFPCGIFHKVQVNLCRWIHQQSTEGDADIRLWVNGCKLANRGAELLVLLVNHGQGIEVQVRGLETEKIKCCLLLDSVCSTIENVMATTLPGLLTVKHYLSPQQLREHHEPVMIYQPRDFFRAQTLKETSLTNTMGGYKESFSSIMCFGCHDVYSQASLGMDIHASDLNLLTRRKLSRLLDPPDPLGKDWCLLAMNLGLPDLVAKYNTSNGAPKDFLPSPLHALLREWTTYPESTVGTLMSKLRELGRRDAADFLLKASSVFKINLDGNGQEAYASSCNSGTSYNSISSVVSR
Sequence of Calcium/calmodulin-dependent protein kinase type II subunit alpha (Homo sapiens) (Q9UQM7 whole entry): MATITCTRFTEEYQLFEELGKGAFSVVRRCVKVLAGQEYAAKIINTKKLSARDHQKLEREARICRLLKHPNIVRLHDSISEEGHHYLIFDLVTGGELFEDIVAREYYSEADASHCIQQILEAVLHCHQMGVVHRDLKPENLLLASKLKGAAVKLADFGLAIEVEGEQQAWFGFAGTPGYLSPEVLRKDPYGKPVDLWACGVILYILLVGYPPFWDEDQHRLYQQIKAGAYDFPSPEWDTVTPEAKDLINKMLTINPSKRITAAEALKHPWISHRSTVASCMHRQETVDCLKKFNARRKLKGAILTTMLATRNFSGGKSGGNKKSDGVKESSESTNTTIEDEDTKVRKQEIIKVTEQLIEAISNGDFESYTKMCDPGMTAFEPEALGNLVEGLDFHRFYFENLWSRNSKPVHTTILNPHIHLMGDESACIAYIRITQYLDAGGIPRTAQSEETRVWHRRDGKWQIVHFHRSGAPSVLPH

SMILES | inhibition [1] | inhibition [2] | inhibition [3] | inhibition [4] | inhibition [5] | inhibition [6] | inhibition [7] | inhibition [8] | inhibition [9] | inhibition [10] | inhibition [11] | inhibition [12] | inhibition [13] | inhibition [14] | inhibition [15] | inhibition [16] | inhibition [17] | inhibition [18] | inhibition [19] | inhibition [20]
COc1cc2c(cc1Nc1nc(Nc3cccc(F)c3C(N)=O)c3cc[nH]c3n1)N(C(=O)CN1CCN(C(C)C)CC1)CC2 | 8.11% | 2.82% | 7.41% | 2.31% | 7.37% | -0.51% | 4.94% | 6.05% | 29.8% | 2.3% | 5.15% | 4.68% | 1.43% | 1.04% | 2.85% | 3.25% | 5.17% | 1.44% | 3.35% | 3.73%
COc1ccccc1-c1cc(/C=C2\C(=O)Nc3ncc(Br)cc32)cc(Br)c1O | 5.91% | 4.86% | 7.42% | 0.86% | 1.67% | 2.44% | 3.84% | 4.82% | 6.73% | 0.98% | 4.6% | 0.85% | 1.21% | 1.81% | 1.69% | 5.31% | 6.33% | 3.43% | 7.22% | 3.34%
c1ccc(-c2n[nH]cc2-c2ccnc(-c3ccc(OCCn4ccnc4)cc3)c2)nc1 | -1.38% | -0.35% | 0.74% | 0.1% | -0.86% | -5.5% | -4.71% | -3.83% | -2.77% | -7.91% | -8.69% | 6.53% | -6.73% | -2.58% | -2.83% | -3.24% | 4.97% | 1.59% | 3.61% | -0.18%
CN1CCN(Cc2ccc(-c3cc4ncnc(Nc5ccc(OCc6cccc(F)c6)c(Cl)c5)c4s3)o2)CC1 | 5.07% and 4.38% | 1.16% and 3.96% | 3.36% and 5.38% | -0.07% and -1.54% | 2.1% and 1.05% | 8.64% and 3.56% | 7.78% and 8.12% | 9.39% and 5.57% | 28.6% and 26.4% | 9.3% and 6.62% | 8.26% and 8.39% | -1.96% and 1.28% | -0.55% and 0.13% | 3.34% and 2.08% | 3.32% and 2.11% | 10.6% and 4.26% | 13% and 4.01% | 2.62% and 3.44% | 6.17% and 6% | 1.67% and 1.64%
Nc1nccc(-c2c(-c3ccc(F)cc3)ncn2C2CCNCC2)n1 | -5.1% and -1.06% | -3.9% and -0.18% | 1.49% and 0.43% | 0% and 0.8% | -2.13% and 0% | -2.55% and 0.68% | -3.32% and -2.24% | -2.81% and -0.53% | -2.65% and -0.65% | -2.18% and -0.72% | -3.07% and -0.77% | 1.18% and 0.52% | -2.79% and 3.76% | -1.56% and -0.23% | -1.96% and -0.84% | 27.6% and 29.5% | 34.1% and 34.6% | -0.83% and 1.71% | -0.5% and 1.51% | -0.05% and -0.2%
COc1cc(N2CCN(C(C)C)CC2)ccc1Nc1nc(Nc2cccc3ncccc23)c2cc[nH]c2n1 | 1.11% | -0.04% | 9.94% | 1.22% | 4.44% | 0.3% | 1.78% | -0.49% | 4.32% | -1.26% | -1.59% | -1.36% | -0.27% | -0.17% | -0.87% | -0.09% | 0.19% | 0.48% | 2.18% | 0.2%
O=C(Nc1n[nH]c2nnc(-c3cccnc3)cc12)C1CC1 | 1.88% | -1.25% | 1.45% | 1.28% | 0.43% | 0.7% | -2.5% | -1.27% | -0.14% | -1.32% | -2.01% | -0.69% | -0.41% | -0.72% | -0.2% | 0.08% | -0.37% | -0.14% | 0.29% | 0.23%
COc1cc(Nc2ncc(-c3ccccc3)o2)cc(OC)c1 | 1.52% | 3.94% | 7.34% | -1.03% | -1.65% | 1.69% | 0.7% | 4.6% | 5.38% | 2.51% | -0.73% | 1.65% | 1.7% | 2.4% | 1.2% | 3.76% | 3.61% | 1.26% | 4.72% | 3.35%
Cc1ccc(-c2cc3c(NC(=O)C4CC4)ncnc3o2)cc1 | 4.25% | 3.37% | 3.7% | -0.74% | 30.3% | -0.37% | 3.47% | 2.56% | 5.07% | 3.63% | 4.66% | 1.46% | 0.28% | 1.78% | 1.3% | 2.67% | 2.29% | 5.62% | 5.21% | 3.78%
Fc1ccc(Nc2nccc(-c3c(-c4ccc(C(F)(F)F)cc4)nn4ncccc34)n2)cc1F | 4.6% | 1.73% | 4.42% | -0.48% | 0.05% | 3% | 3.73% | 3.02% | 4.46% | 3.45% | 4.85% | 1.36% | 0.53% | 1.35% | 0.53% | 1.82% | 4.65% | 3.43% | 4.46% | 3.28%
CCn1c(-c2nonc2N)nc2cncc(C(=O)NCCNC)c21 | -0.37% | 3.51% | 6.88% | -2.59% | 0.71% | 2.97% | -0.23% | 4.63% | 5.44% | 3.2% | 0.19% | 1.52% | 1.62% | 2.34% | 1.53% | 3.52% | 3.94% | 1.84% | 14.9% | 1.81%
NS(=O)(=O)c1cccc(N/C=C2\C(=O)Nc3ccccc32)c1 | 8.27% | 5.11% | 16.3% | 1.25% | 2.86% | 9.31% | 14.3% | 10.6% | 32.8% | 10.6% | 12.5% | 0.84% | 2.32% | 4.22% | 4.45% | 11.3% | 12.1% | 6.31% | 24.4% | 5.23%
